Common to all, as to test: DAPPL (digital affinity profiling via proximity ligation, sequencing); 10 mM Tris-HCl pH 7.5, 50 mM NaCl, 1 mM DTT, 4% glycerol, room temperature, 30 min; GST-TFs on glutathione beads, 16-mer random dsDNA library, 0.1% formaldehyde crosslink after washing; high values mean tight binding
What all share (details): protein: recombinant; tags: N-terminal GST; dsDNA, one strand shown

The target in assay [1] is T1, ERF (Homo sapiens, UniProt P50548 1-548).
T1 sequence: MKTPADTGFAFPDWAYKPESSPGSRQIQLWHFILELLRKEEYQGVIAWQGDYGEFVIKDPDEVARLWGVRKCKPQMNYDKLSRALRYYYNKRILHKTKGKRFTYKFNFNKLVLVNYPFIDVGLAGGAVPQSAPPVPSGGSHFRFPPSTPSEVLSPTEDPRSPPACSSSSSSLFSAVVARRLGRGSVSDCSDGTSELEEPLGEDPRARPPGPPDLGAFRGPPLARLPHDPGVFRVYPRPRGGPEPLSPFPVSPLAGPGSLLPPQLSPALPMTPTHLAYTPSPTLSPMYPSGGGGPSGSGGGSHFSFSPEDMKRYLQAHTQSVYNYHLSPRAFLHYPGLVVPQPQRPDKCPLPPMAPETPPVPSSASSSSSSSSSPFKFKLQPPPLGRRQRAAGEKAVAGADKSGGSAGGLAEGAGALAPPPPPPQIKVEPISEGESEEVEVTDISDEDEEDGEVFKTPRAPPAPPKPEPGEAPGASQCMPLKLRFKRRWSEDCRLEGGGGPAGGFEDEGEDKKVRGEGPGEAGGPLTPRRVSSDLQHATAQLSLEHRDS
Put shortly: (§1)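 A tag-only sample was pooled with DNA-barcoded human transcription factors that had been expressed in yeast as GST fusions and captured on glutathione beads. The pools were incubated for 30 min at room temperature with 200 nmole of a random double-stranded 16-mer DNA library in Tris/NaCl/DTT/glycerol buffer, then washed, crosslinked with 0.1% formaldehyde, proximity-ligated (BsaI/T4 ligase, 1 h, 37 °C), PCR-amplified and sequenced on an Illumina NextSeq500. Binding signal is each hexamer's read frequency for a factor divided by its frequency for the tag-only sample.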

For assay [2], the target named is T2, ETV3L (Homo sapiens, UniProt Q6ZN32 1-361).
T2 sequence: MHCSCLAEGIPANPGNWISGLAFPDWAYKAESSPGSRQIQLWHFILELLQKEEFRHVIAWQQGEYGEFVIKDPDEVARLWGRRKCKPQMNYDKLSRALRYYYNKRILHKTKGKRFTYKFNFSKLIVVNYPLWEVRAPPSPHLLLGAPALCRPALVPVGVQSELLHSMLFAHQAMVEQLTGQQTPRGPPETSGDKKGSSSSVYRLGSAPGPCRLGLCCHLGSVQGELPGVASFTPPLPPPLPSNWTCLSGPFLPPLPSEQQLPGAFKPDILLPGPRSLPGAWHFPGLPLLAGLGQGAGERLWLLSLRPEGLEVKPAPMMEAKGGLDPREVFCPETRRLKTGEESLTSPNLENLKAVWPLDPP
Put shortly: as §1

Assay [3] addresses T3, ETS2 (Homo sapiens, UniProt P15036 1-469).
T3 sequence: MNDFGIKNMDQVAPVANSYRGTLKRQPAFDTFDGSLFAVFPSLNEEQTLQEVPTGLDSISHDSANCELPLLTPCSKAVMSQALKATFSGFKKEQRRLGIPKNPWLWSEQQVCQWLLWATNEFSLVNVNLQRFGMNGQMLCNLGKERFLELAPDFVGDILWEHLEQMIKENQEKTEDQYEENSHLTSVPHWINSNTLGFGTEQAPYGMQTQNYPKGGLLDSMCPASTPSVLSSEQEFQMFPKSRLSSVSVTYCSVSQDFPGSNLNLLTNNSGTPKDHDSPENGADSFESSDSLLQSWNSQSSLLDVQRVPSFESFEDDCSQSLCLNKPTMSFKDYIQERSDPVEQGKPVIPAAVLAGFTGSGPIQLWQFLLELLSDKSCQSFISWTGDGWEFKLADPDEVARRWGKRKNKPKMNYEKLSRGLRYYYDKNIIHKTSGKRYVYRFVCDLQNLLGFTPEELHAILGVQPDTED
In short, it runs like this: as §1

In assay [4] the target is T4, SPDEF (Homo sapiens, UniProt O95238 1-335).
T4 sequence: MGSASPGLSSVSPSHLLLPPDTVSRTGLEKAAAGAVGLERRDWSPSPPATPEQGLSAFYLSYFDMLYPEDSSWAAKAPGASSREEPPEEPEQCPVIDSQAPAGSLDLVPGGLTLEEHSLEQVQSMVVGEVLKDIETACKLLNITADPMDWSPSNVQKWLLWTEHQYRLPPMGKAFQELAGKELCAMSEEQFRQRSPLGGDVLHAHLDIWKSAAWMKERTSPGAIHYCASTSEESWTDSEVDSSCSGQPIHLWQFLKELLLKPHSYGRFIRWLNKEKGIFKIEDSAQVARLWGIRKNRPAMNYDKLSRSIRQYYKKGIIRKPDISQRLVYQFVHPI
Put shortly: as §1

Assay [5] deals with T5, ETV7 (Homo sapiens, UniProt Q9Y603 1-341).
T5 sequence: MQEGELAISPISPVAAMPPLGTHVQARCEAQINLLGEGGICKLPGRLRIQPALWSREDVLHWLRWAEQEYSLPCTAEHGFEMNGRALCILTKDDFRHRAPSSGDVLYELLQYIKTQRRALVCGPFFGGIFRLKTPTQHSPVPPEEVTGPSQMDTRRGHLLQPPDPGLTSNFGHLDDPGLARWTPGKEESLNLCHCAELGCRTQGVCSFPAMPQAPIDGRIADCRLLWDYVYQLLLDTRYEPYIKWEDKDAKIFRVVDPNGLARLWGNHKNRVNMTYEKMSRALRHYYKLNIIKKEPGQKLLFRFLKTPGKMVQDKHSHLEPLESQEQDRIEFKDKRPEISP
Put shortly: as §1

For assay [6], the target named is T6, ETV3 (Homo sapiens, UniProt P41162-2 1-143).
T6 sequence: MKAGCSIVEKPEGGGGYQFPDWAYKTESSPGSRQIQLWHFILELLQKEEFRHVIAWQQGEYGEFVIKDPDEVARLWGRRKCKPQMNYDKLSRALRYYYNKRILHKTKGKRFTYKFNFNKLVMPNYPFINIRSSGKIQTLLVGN
In short, it runs like this:
as §1

In assay [7] the target is ETV6 (Homo sapiens, UniProt P41212 1-452). In short, it runs like this: as §1
Chain of ETV6 (P41212 whole entry): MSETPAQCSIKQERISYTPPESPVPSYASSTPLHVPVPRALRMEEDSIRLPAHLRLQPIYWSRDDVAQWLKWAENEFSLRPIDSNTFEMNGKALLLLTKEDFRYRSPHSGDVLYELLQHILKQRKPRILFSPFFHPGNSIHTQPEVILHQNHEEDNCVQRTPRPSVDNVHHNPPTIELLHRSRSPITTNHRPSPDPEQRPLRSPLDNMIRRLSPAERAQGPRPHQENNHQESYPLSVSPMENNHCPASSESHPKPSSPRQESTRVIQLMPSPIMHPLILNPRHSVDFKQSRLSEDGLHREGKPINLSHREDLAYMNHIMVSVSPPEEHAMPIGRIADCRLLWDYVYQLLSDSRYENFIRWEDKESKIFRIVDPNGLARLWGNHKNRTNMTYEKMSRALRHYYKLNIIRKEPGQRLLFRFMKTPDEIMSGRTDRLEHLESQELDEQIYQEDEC
Assay [8] has as its target T7, ELF5 (Homo sapiens, UniProt Q9UKW6-2 1-255).
T7 sequence: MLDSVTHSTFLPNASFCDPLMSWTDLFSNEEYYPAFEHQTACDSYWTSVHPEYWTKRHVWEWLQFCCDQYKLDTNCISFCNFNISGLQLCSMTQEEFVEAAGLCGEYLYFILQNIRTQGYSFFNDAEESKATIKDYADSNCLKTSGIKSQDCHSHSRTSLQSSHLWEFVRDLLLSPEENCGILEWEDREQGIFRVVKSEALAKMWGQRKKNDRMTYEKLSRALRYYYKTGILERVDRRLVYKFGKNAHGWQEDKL
Put shortly:
as §1

For CTATCG, the binding signal in assay [1] is 1.28 fold enrichment (6-mer frequency, TF over GST control); in assay [2], 1.07 fold enrichment (6-mer frequency, TF over GST control); in assay [3], 1.04 fold enrichment (6-mer frequency, TF over GST control); in assay [4] it was 1.04 fold enrichment (6-mer frequency, TF over GST control); in assay [5], 1.19 fold enrichment (6-mer frequency, TF over GST control); in assay [6], 1.1 fold enrichment (6-mer frequency, TF over GST control). Besides, in assay [7], the binding signal was 1.07 fold enrichment (6-mer frequency, TF over GST control).
In the case of GCGCCC, the binding signal in assay [1] was 1.18 fold enrichment (6-mer frequency, TF over GST control); in assay [2], 1.2 fold enrichment (6-mer frequency, TF over GST control); in assay [3] it was 1.05 fold enrichment (6-mer frequency, TF over GST control); in assay [4] it was 1.13 fold enrichment (6-mer frequency, TF over GST control); in assay [6], 1.2 fold enrichment (6-mer frequency, TF over GST control); in assay [7] it was 1.03 fold enrichment (6-mer frequency, TF over GST control).
TTGCGT: the binding signal was 1.21 fold enrichment (6-mer frequency, TF over GST control) in assay [1]; 1.03 fold enrichment (6-mer frequency, TF over GST control) in assay [2]; 1.08 fold enrichment (6-mer frequency, TF over GST control) in assay [3]; 1.03 fold enrichment (6-mer frequency, TF over GST control) in assay [4]; 1.03 fold enrichment (6-mer frequency, TF over GST control) in assay [8]; 1.03 fold enrichment (6-mer frequency, TF over GST control) in assay [6]. Besides, the binding signal in assay [7] was 1.13 fold enrichment (6-mer frequency, TF over GST control).
As for CTCAGA, the binding signal in assay [1] is 1.21 fold enrichment (6-mer frequency, TF over GST control); in assay [2] it was 1.06 fold enrichment (6-mer frequency, TF over GST control); in assay [3] it was 1.02 fold enrichment (6-mer frequency, TF over GST control); in assay [4] it was 1.11 fold enrichment (6-mer frequency, TF over GST control); in assay [8] it was 1.03 fold enrichment (6-mer frequency, TF over GST control); in assay [6], 1.01 fold enrichment (6-mer frequency, TF over GST control). In addition, in assay [7], the binding signal is 1.13 fold enrichment (6-mer frequency, TF over GST control).
Turning to CAATAG, the binding signal is 1.21 fold enrichment (6-mer frequency, TF over GST control) in assay [1]; 1.02 fold enrichment (6-mer frequency, TF over GST control) in assay [2]; 1.08 fold enrichment (6-mer frequency, TF over GST control) in assay [3]; 1.08 fold enrichment (6-mer frequency, TF over GST control) in assay [4]; 1.11 fold enrichment (6-mer frequency, TF over GST control) in assay [5]; 1.09 fold enrichment (6-mer frequency, TF over GST control) in assay [6]. Moreover, in assay [7], the binding signal was 1.12 fold enrichment (6-mer frequency, TF over GST control).
Regarding CCAAAC, the binding signal in assay [1] is 1.08 fold enrichment (6-mer frequency, TF over GST control); in assay [2], 1.12 fold enrichment (6-mer frequency, TF over GST control); in assay [3] it was 1.1 fold enrichment (6-mer frequency, TF over GST control); in assay [4] it was 1.11 fold enrichment (6-mer frequency, TF over GST control); in assay [8], 1.09 fold enrichment (6-mer frequency, TF over GST control); in assay [6], 1.11 fold enrichment (6-mer frequency, TF over GST control). The binding signal in assay [7] is 1.07 fold enrichment (6-mer frequency, TF over GST control).
For CACACG, the binding signal was 1.12 fold enrichment (6-mer frequency, TF over GST control) in assay [1]; 1.21 fold enrichment (6-mer frequency, TF over GST control) in assay [2]; 1.12 fold enrichment (6-mer frequency, TF over GST control) in assay [3]; 1.16 fold enrichment (6-mer frequency, TF over GST control) in assay [4]; 1.04 fold enrichment (6-mer frequency, TF over GST control) in assay [8]; 1.1 fold enrichment (6-mer frequency, TF over GST control) in assay [6]. In addition, the binding signal in assay [7] is 1.18 fold enrichment (6-mer frequency, TF over GST control).

The record behind these values is PMC7862700, “An all-to-all approach to the identification of sequence-specific readers for epigenetic DNA modifications on cytosine”.
